From the supplement of paper PMC9262897, “Low-cost anti-mycobacterial drug discovery using engineered E. coli” (Nature Communications, 2022)
Counter-ions that a name gives are not always drawn. ± gives the standard deviation of the averaged measurements.

Tested on: E. coli TESEC Mtb Alr
Test: growth (OD600 after 10 h); higher = more growth (less inhibition)
Conditions: compound 0.1 mM
Experimental: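 TESEC Mtb Alr E. coli, or the Alr+ wild-type control, in 384-well plates with Prestwick library compounds at 0.1 mM and 1% DMSO, across arabinose induction levels of 1E3 to 1E7 nM. Growth is read as OD600 after 10 h at 37 °C in triplicate biological replicates.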

[1] = arabinose 1000 nM, raw OD600 reference: median of DMSO wells 0.294, cell-free background 0.041
[2] = arabinose 10000 nM, raw OD600 reference: median of DMSO wells 0.264, cell-free background 0.041
[3] = arabinose 100000 nM, raw OD600 reference: median of DMSO wells 0.201, cell-free background 0.041
[4] = arabinose 1000000 nM, raw OD600 reference: median of DMSO wells 0.193, cell-free background 0.041
[5] = arabinose 10000000 nM, raw OD600 reference: median of DMSO wells 0.146, cell-free background 0.041

SMILES	growth [1]	growth [2]	growth [3]	growth [4]	growth [5]
CCCc1ncc(C[n+]2ccccc2C)c(N)n1 [Amprolium hydrochloride]	0.284 ± 0.029	0.2572 ± 0.0021	0.207 ± 0.027	0.18 ± 0.0063	0.142 ± 0.0046
NC[C@H]1O[C@H](O[C@H]2[C@H](O)[C@@H](O[C@H]3O[C@H](CO)[C@@H](O)[C@H](N)[C@H]3O)[C@H](N)C[C@@H]2N)[C@H](N)C[C@@H]1O [Tobramycin]	0.0407 ± 0.00085	0.03917 ± 0.00021	0.0411 ± 0.00055	0.03913 ± 0.00031	0.04083 ± 5.8e-05
C[C@H](N[C@@H](CCc1ccccc1)C(=O)O)C(=O)N1CCC[C@H]1C(=O)O [Enalaprilat dihydrate]	0.2913 ± 0.0017	0.285 ± 0.011	0.198 ± 0.019	0.208 ± 0.01	0.1379 ± 0.0012
CCN(CC)C(C)CN1c2ccccc2Sc2ccccc21 (stereo not given) [Ethopropazine hydrochloride]	0.214 ± 0.0057	0.271 ± 0.016	0.172 ± 0.003	0.135 ± 0.0087	0.174 ± 0.0019
CC(=O)N[C@@H](CS)C(=O)O [Acetylcysteine]	0.298 ± 0.0096	0.2731 ± 0.0017	0.203 ± 0.019	0.21 ± 0.012	0.142 ± 0.0051
CN1CCc2c(c3ccccc3n2Cc2ccccc2)C1 [Mebhydroline 1,5-naphtalenedisulfonate]	0.218 ± 0.0081	0.267 ± 0.012	0.199 ± 0.02	0.133 ± 0.0032	0.157 ± 0.005
CC(=O)Nc1ccc(CC(=O)O)cc1 [Actarit]	0.291 ± 0.024	0.259 ± 0.0053	0.198 ± 0.015	0.217 ± 0.0053	0.136 ± 0.0042
CO[C@H]1/C=C/O[C@@]2(C)Oc3c(C)c(O)c4c(O)c(c(/C=N/N5CCN(C)CC5)c(O)c4c3C2=O)NC(=O)/C(C)=C\C=C\[C@H](C)[C@H](O)[C@@H](C)[C@@H](O)[C@@H](C)[C@H](OC(C)=O)[C@@H]1C [Rifampicin]	0.0442 ± 0.003	0.04117 ± 0.00021	0.0444 ± 0.0018	0.04127 ± 0.00012	0.043 ± 0.0014
